Sampled rows, rich in hits. Any-hit rate of the full collection: about 7.5%.
FLuc counter: qHTS profiling assay for firefly luciferase inhibitor/activator using purifed enzyme and Km concentrations of substrates (counterscreen for miR-21 project); purified FLuc, Km substrates, luminescence inhibition; AID 588342, 2011; Potency, µM (doses to about 57.5 µM), inactives show at the top dose activity change, negative = inhibition, usual class: inhibitors; actives 6.9% (n = 360,000); Luciferin 4-monooxygenase (Photinus pyralis), P08659;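 also: plate controls were vehicle for no effect and reference inhibitor for full effect; nearly all actives have a fitted effect of over 55% in size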
Target sequence (P08659 whole entry, looked up): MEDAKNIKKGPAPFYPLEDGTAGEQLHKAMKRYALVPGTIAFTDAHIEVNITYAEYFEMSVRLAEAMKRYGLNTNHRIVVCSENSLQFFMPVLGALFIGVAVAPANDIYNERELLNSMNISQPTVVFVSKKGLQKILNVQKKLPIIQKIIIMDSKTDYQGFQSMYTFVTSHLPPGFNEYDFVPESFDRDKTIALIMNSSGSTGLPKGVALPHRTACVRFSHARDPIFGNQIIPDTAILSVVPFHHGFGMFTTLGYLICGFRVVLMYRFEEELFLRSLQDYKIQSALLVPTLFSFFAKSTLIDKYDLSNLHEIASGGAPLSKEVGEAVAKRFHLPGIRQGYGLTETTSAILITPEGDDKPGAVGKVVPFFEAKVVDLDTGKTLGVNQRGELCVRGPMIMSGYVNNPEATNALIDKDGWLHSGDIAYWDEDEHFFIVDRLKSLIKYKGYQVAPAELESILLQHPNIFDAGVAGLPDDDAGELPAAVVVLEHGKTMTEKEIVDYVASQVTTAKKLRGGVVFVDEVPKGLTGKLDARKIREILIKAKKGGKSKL
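Purified P. pyralis luciferase, 10 nM final, with Km-level 10 uM D-luciferin and 10 uM ATP in 50 mM Tris acetate pH 7.5, 10 mM Mg acetate, 0.01% Tween-20, 0.05% BSA; 6-point qHTS titration about 60 µM downward; luminescence read.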
SMN2 splice enh: qHTS Assay for Enhancers of SMN2 Splice Variant Expression; actives 2.8% (n = 210,000); HEK293 SMN2-luciferase splicing reporter, luminescence, 30-36 h; Potency, µM (titrated, usually from 46.1 µM), inactives show at the highest dose activity change, positive = activation, hits mostly activators; AID 1458, 2008; also: % of control where 0% means no effect; nearly all actives have a fitted effect of over 55% in size
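HEK293 cells carry an SMN2 minigene-luciferase reporter in which exon 7 inclusion puts luciferase in frame. Cells were seeded at 2000 cells/well, attached for 10-12 hours, then exposed to compounds for 30-36 hours at 37C before ONE-Glo luminescence.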
NPC1 promoter act: qHTS Assay for NPC1 Promoter Activators | Huh7 NPC1 promoter luciferase reporter, 24 h | actives 2.4% (n = 320,000) | AID 485313, 2010 | Potency, µM (doses to about 9.22 µM), for inactives: at the highest dose activation, hits mostly activators; also: % of control where 0% means no effect; nearly all actives have a fitted effect of over 60% in size
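Luminescence read-out of NPC1 promoter-driven luciferase in stably transfected Huh7 cells; compounds delivered in DMSO and left 24 h at 37C, 5% CO2, qHTS titration format.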
Rab9 promoter act: qHTS Assay for Rab9 Promoter Activators. Huh7 Rab9 promoter-luciferase reporter, luminescence, 24 h. Potency, µM (titrated, usually from 9.22 µM), for the others: top-dose activation, negative = inhibition, usual class: activators. actives 2.8% (n = 320,000); also: % of control where 0% means no effect; nearly all actives have a fitted effect of over 60% in size
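Promoter activation is measured as luciferase luminescence in Huh7 cells stably transfected with a Rab9 promoter–luciferase construct, following 24 h compound exposure at 37 °C and 10 min reagent incubation at ambient temperature.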
ELG1 genotox: qHTS screen for small molecules that induce genotoxicity in human embryonic kidney (HEK293T) cells expressing luciferase-tagged ELG1; HEK293T ELG1-luciferase reporter, luminescence, 16 h; Potency, µM (titrated, usually from 46 µM), inactives show at the highest dose activity change, positive = activation, usual class: activators; actives 1.3% (n = 330,000); AID 504466, 2011; also: % of control where 0% means no effect; nearly all actives have a fitted effect of over 60% in size
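HEK293T cells expressing luciferase-tagged ELG1 were treated with compound or DMSO for 16 hr at 37°C. Luciferase activity was then read after 30 min with ONE-Glo at room temperature; rising signal flags genetic stress.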
Starred values were filed as active, the others as inactive; ? = inconclusive; . = no result given; [ ] = another dose, or the depositor's remark. Calls follow the shape of the dose curve; as a rule, active = well fitted curve in the direction sought with a large enough effect; inconclusive = small, poorly fitted or top-dose-only effect, or another doubt; inactive = no such curve, though single readings can be large; an effect the other way counts as inactive or inconclusive. Potency is read from the fitted curve at half-maximal effect.

SMILES	FLuc counter	SMN2 splice enh	NPC1 promoter act	Rab9 promoter act	ELG1 genotox
CC1CCN(C(=O)c2cc3c(ccc4ccccc43)o2)CC1	0.76µM*	.	0.45µM*	0.28µM*	1µM*
CCN1C(=O)/C(=C/C=C2/Sc3ccccc3N2CCO)SC1=S	-15%	-48%	0%	1%	11%
Cc1cc(Cl)c2oc(C(=O)N3CCN(C(=O)c4ccco4)CC3)c(C)c2c1	11µM*	.	?	?	?
NC(=O)C1CCN(C(=S)NCCc2ccccc2)CC1	1%	.	-2%	-2%	2%
COCCN=c1scc(-c2cccs2)n1/N=C/c1ccc(O)c(O)c1O	?	.	-2%	3%	3%
COc1ccc(Nc2nc(-c3sc(C)nc3C)cs2)cc1	15µM*	.	-26%	-17%	8%
COc1ccc(-c2nc(SCC(=O)NCC3CCCO3)c(-c3ccc(Cl)cc3)[nH]2)cc1 (configuration not stated)	-2%	0%	.	.	.
CC(C)(C)Nc1nc(NCc2cccnc2)nc(N2CCOCC2)n1	2%	-10%	2%	-1%	-1%
COc1ccc(Cc2nc(C(=O)Nc3ccc(Cl)cc3)cs2)cc1	?	-75%	-4%	0%	?
CCN1CCN(Cc2ccc(NC(=O)Nc3ccccc3)cc2)CC1	6µM*	-3%	2.8µM*	1.4µM*	6.5µM*
Cc1ccccc1C(=O)Nc1nnc(-c2ccco2)s1	1.5µM*	2µM*	0.56µM*	0.32µM*	1.5µM*
NC(=O)c1ccccc1NC(=O)Nc1cccc(Cl)c1Cl	-12%	5%	0%	-3%	5%
Cc1cc(NC(=O)c2ccccc2-c2ccccc2C(=O)O)no1	-1%	-25%	-1%	-6%	1%
Brc1ccc(/C=N/Nc2ccccn2)cc1	6.7µM*	.	?	3.5µM*	?
N#CCSc1nc2[nH]ncc2c(=O)n1-c1ccccc1Br	0.13µM*	.	?	0.32µM*	?
COc1cccc(C(=O)NCc2ccc(-c3nc4ccccc4s3)cc2)c1	2.7µM*	?	10%	?	21µM*
Cc1ccccc1NC(=O)/C(C#N)=C/c1ccsc1	-19%	.	14%	24%	6%
Cc1ccc(-c2nc(Nc3ccc(O)cc3)c3ccccc3n2)cc1	24µM*	.	15%	16%	9%
Cc1cc(N)n2ncc(-c3cccc(Br)c3)c2n1	15µM*	22%	?	2.8µM*	16µM*
CS(=O)(=O)N1CCc2cc(S(=O)(=O)N3CCCCC3)ccc21	3%	-26%	0%	-3%	-4%
CSc1nc(N)nc(SCC(=O)CC(=O)OC(C)C)c1C#N	2%	0%	-7%	-3%	2%
Cc1nn(CC(=O)c2ccccc2Cl)c(C)c1[N+](=O)[O-]	11µM*	?	?	4µM*	15µM*
O=C(CNc1ccccc1)N/N=C/c1ccc2c(c1)OCCO2	9.5µM*	?	2%	0%	1%
CN(C)S(=O)(=O)c1ccc(C(=O)NCCOc2ccccc2)cc1	13µM*	11µM*	4µM*	2.8µM*	?
Cc1ccc(C(=O)NCC(=O)OCC(=O)NC2CCS(=O)(=O)C2)cc1C (configuration not stated)	?	-6%	0%	1%	-3%
SMILES	FLuc counter	SMN2 splice enh	NPC1 promoter act	Rab9 promoter act	ELG1 genotox
CCN(CC)C(=O)c1cc2c(=O)oc3ccccc3c2s1	?	-12%	-6%	10%	7%
CC(=O)c1c(C)[nH]c(C(=O)NCCc2ccccc2)c1C	11µM*	11µM*	2.5µM*	1.3µM*	?
CCOc1ccc(NC(C)C(=O)N/N=C/c2cccs2)cc1 (configuration not stated)	-9%	16%	-4%	-2%	2%
COc1ccc(Cn2c(-c3ccco3)nc3oc4ccccc4c(=O)c3c2=O)cc1	-2%	20%	25%	?	?
O=C(CCOc1ccccc1)Nc1ccccc1[N+](=O)[O-]	-11%	19%	12%	15%	13%
COc1ccc(/C=C/C(=O)c2ccc(NC(=O)c3cccs3)cc2)cc1OC	13µM*	16µM*	?	?	?
O=C(COc1ccc2c(c1)CCC2)NCc1ccccc1	-14%	21%	-1%	-4%	-1%
COc1ccc(NC(=O)/C=C/c2ccc(F)cc2)cn1	11µM*	?	?	?	12%

Bioassay records: PubChem BioAssay, National Center for Advancing Translational Sciences (NCATS)
